Measurements taken from the supplement of paper PMC10849652.
About 8,800 targets were measured; listed, in parts, are those with a hit and a random draw of the rest. About 0.5% of all pairs of compound and target were hits. Values without a mark were called inactive.

Tests used:
Assay in all cases: log2 fold change, soluble protein after heating vs DMSO (PISA); higher = thermal stabilisation; K562 lysate, 10 uM; active = over 0.2 and 3.5 SD of the protein, either way, in both replicates (recomputed)
[1] = compound: CCCS(=O)(=O)Nc1ccc(F)c(C(=O)c2c[nH]c3ncc(-c4ccc(Cl)cc4)cc23)c1F [vemurafenib]
Method in brief: (§1)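 Values give the log-two fold change in thermal stability against solvent controls, from duplicates. Crude K562 extract at 1 mg/mL protein, made by dounce homogenisation in PBS pH 7.4 with 1 mM MgCl2, was treated with 10 μM compound for 30 min. After 3 min heating across 48°C-58°C, aliquots were pooled, adjusted to 0.5% NP-40 at 4°C and centrifuged at 21,000xg for 90 min. The supernatant was measured by TMTpro 16plex LC-MS/MS with channel sums equalised.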

[2] = compound: CCCS(=O)(=O)Nc1ccc(F)c(C(=O)c2c[nH]c3ncc(Cl)cc23)c1F
Method in brief: as §1

[3] = compound: CCN(CCCOc1ccc2c(Nc3cc(CC(=O)Nc4cccc(F)c4)[nH]n3)ncnc2c1)CCOP(=O)(O)O [barasertib]
Method in brief: as §1

[4] = compound: CC[C@@H]1C(=O)N(C)c2cnc(Nc3ccc(C(=O)NC4CCN(C)CC4)cc3OC)nc2N1C1CCCC1
Method in brief: as §1

[5] = compound: CC[C@@H]1C(=O)N(C)c2cnc(Nc3ccc(C(=O)N[C@H]4CC[C@H](N5CCN(CC6CC6)CC5)CC4)cc3OC)nc2N1C(C)C [volasertib]
Method in brief: as §1

[6] = compound: CCn1c(C(=O)N(C2CC2)C2CC2)cc2c3c(ncn3C)c(Nc3cc(C)n(C)n3)nc21
Method in brief: as §1

[7] = compound: CCn1cc(-c2ccnc3[nH]c(-c4cccc(CN(C)C)c4)cc23)c(-c2ccc(NC(=O)N(C)C)cc2)n1
Method in brief: as §1

[8] = compound: CN1CCC(CNc2ccc3ncc(-c4cccc(OC(F)(F)F)c4)n3n2)CC1
Method in brief: as §1

[9] = compound: CN1CCN(CCOc2cc(OC3CCOCC3)c3c(Nc4c(Cl)ccc5c4OCO5)ncnc3c2)CC1 [saracatinib]
Method in brief: as §1

[10] = compound: CN1CCN(c2nc(C3=C(c4c[nH]c5ccccc45)C(=O)NC3=O)c3ccccc3n2)CC1 [sotrastaurin]
Method in brief: as §1

[11] = compound: CN1CC[C@H](c2c(O)cc(O)c3c(=O)cc(-c4ccccc4Cl)oc23)[C@H](O)C1 [alvocidib]
Method in brief: as §1

[12] = compound: CN1CCc2c(c3ccccc3n2Cc2ccc(C(=O)NO)cc2)C1 [Tubastatin A]
Method in brief: as §1

[13] = compound: CNC(=O)C1=CC=CC=C1NC2=NC(=NC=C2Cl)NC3=C(C=C(C=C3)N4CCOCC4)OC
Method in brief: as §1

[14] = compound: CNC(=O)c1ccc(Nc2ncc(C(F)(F)F)c(NCc3nccnc3N(C)S(C)(=O)=O)n2)cc1 [defactinib]
Method in brief: as §1

[15] = compound: CNc1nc(-c2ccc3c(N)n[nH]c3c2)cc(N2C[C@@H](C(=O)NC3CCCCC3)CC[C@H]2C)n1
Method in brief: as §1

[16] = compound: COC(=O)N[C@@H](C)CNc1nccc(-c2cn(C(C)C)nc2-c2cc(Cl)cc(NS(C)(=O)=O)c2F)n1 [encorafenib]
Method in brief: as §1

[17] = compound: COC(=O)[C@H](CCSC)NC(=O)C1=C(C=C(C=C1)NC[C@H](CS)N)C2=CC=CC=C2
Method in brief: as §1

[18] = compound: COc1cc(Nc2ncc3c(n2)-c2ccc(Cl)cc2C(c2c(F)cccc2OC)=NC3)ccc1C(=O)O [alisertib]
Method in brief: as §1

[19] = compound: COc1cc2nc(-c3cc(F)ccc3O)nc(N[C@@H]3CNC[C@H]3C(C)(C)O)c2cc1OC
Method in brief: as §1

[20] = compound: COc1cc2ncnc(Nc3ccc(F)c(Cl)c3)c2cc1OCCCN1CCOCC1 [gefitinib]
Method in brief: as §1

Chain of UniProt Q14103 (Q14103 whole entry, looked up): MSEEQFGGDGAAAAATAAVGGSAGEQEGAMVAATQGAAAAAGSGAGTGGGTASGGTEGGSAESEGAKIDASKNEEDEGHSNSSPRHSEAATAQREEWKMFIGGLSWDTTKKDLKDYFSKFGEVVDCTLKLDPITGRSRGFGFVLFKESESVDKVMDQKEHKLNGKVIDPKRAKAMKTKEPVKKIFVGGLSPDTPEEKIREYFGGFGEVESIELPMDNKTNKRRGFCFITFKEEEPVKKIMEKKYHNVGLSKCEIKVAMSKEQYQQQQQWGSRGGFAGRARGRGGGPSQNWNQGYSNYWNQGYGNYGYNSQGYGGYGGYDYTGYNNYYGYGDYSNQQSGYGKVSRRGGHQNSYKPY
Chain of UniProt P50053 (P50053 whole entry, looked up): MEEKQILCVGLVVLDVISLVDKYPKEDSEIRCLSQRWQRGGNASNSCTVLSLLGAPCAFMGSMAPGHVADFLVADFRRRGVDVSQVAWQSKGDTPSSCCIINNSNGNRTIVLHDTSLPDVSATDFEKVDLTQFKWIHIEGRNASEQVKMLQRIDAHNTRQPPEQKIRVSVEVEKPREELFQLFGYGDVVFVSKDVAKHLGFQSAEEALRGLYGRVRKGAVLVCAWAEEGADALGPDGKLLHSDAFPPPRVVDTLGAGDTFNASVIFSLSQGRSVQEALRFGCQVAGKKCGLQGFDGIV
Chain of UniProt Q75QN2 (Q75QN2 whole entry, looked up): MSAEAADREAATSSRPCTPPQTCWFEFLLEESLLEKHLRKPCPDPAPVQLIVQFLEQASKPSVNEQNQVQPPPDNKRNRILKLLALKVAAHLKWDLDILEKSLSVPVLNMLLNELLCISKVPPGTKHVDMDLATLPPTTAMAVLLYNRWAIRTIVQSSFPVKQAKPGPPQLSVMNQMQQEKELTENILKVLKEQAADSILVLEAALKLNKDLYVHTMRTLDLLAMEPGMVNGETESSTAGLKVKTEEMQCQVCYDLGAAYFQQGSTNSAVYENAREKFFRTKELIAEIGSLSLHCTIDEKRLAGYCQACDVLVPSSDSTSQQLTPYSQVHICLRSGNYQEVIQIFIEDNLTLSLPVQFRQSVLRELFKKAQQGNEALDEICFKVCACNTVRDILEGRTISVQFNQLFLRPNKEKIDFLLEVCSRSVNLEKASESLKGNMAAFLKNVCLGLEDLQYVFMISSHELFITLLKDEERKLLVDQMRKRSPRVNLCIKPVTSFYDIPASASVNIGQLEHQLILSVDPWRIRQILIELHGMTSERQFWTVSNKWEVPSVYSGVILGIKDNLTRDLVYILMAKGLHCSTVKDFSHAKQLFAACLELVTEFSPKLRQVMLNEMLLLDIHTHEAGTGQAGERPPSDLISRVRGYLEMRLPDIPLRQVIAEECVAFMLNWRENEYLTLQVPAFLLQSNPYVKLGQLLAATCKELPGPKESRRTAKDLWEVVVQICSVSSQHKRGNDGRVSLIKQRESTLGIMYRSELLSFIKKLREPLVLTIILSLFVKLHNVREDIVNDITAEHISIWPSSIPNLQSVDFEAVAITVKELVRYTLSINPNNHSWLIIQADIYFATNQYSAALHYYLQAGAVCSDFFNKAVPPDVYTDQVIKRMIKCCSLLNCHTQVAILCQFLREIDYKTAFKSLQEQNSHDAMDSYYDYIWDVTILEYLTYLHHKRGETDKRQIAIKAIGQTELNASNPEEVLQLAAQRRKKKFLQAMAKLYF
Chain of UniProt Q8IYU2 (Q8IYU2 whole entry, looked up): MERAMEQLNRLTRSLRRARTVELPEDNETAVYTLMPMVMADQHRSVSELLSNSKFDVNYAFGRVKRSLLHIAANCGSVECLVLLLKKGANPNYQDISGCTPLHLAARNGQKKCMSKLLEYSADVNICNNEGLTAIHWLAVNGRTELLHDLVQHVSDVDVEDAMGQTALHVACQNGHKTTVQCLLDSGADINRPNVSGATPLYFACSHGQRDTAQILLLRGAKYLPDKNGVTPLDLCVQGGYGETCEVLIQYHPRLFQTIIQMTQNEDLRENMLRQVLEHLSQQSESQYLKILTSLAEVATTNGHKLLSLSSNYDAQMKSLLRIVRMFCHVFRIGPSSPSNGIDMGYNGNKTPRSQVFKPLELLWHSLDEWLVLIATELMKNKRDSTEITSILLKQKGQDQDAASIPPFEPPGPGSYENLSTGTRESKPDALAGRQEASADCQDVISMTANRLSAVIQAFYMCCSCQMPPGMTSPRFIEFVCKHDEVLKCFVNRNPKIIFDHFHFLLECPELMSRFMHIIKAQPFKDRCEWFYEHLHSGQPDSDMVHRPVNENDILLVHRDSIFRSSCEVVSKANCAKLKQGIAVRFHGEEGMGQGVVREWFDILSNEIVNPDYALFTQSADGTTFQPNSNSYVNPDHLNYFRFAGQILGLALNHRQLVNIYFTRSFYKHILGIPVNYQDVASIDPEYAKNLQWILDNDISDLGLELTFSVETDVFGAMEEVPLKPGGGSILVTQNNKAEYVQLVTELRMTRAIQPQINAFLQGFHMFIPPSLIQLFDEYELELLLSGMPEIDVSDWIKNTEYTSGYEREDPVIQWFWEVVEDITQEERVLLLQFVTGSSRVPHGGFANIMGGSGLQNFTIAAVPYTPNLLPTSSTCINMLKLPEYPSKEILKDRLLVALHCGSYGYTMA
Chain of UniProt Q53T59 (Q53T59 whole entry, looked up): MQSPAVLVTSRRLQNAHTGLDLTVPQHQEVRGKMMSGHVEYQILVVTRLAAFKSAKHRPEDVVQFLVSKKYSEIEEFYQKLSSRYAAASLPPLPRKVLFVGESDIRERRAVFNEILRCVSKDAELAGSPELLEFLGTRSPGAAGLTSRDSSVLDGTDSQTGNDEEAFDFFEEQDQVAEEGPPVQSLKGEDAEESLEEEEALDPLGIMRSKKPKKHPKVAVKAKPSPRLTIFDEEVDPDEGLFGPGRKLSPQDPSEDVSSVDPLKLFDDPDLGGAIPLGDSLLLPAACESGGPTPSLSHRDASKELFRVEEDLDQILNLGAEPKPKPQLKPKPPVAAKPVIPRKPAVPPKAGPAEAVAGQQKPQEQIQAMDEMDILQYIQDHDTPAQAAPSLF
Chain of UniProt Q8NEC7 (Q8NEC7 whole entry, looked up): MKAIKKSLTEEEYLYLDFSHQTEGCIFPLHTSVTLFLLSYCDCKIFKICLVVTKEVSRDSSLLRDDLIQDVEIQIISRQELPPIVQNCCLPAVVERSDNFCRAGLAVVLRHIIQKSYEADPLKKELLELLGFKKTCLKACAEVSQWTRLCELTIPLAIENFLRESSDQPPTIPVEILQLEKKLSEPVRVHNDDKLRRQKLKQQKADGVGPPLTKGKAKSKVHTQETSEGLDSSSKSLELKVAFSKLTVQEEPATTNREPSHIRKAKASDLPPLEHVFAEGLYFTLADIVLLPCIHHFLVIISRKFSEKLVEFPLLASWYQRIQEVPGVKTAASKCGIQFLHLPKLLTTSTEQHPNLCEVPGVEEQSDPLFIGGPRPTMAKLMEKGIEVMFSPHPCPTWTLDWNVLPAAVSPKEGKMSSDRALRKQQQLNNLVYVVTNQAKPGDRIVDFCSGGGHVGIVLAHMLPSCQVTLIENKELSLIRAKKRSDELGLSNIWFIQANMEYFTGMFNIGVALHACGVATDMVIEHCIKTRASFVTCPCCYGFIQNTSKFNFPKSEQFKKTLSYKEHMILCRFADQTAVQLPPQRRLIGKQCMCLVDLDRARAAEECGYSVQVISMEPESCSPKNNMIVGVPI
Chain of UniProt Q9NVX0 (Q9NVX0 whole entry, looked up): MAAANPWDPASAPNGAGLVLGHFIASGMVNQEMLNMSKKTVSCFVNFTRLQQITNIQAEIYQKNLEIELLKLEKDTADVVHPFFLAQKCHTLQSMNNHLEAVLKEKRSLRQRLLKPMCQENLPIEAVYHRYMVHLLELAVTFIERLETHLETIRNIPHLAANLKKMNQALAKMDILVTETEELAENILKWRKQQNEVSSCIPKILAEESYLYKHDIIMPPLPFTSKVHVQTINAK
Chain of UniProt Q9BXW7 (Q9BXW7 whole entry, looked up): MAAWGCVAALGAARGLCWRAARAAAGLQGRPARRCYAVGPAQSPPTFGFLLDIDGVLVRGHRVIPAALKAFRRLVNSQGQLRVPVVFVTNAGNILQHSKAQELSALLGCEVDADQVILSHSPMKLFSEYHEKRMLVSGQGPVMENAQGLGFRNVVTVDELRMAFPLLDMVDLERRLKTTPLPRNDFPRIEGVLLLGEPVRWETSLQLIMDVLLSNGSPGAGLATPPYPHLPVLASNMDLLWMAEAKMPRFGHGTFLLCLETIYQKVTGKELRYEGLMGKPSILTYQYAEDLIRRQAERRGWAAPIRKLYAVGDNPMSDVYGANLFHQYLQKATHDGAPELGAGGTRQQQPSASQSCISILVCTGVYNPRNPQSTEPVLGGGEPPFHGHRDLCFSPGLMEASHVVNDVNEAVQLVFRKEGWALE
Chain of UniProt P11142 (P11142 whole entry, looked up): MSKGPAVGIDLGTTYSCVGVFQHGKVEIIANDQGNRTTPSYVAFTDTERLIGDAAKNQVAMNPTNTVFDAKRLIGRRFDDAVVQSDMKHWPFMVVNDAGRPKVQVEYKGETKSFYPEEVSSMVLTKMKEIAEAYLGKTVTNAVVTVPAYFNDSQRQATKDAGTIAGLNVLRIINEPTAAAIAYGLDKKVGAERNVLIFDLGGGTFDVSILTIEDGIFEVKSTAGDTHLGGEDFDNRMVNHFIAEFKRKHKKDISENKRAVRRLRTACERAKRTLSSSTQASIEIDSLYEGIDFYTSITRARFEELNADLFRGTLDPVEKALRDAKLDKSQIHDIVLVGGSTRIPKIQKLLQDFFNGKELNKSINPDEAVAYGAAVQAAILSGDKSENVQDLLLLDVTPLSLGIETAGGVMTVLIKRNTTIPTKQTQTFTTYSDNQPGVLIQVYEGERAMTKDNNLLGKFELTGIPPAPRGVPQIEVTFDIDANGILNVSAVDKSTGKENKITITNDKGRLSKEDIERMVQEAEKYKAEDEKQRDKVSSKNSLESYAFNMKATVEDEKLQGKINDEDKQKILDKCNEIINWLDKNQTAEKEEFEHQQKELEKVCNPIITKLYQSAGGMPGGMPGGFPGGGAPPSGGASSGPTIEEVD

Target | log2 fold change [1] | log2 fold change [2] | log2 fold change [3] | log2 fold change [4] | log2 fold change [5] | log2 fold change [6] | log2 fold change [7] | log2 fold change [8] | log2 fold change [9] | log2 fold change [10] | log2 fold change [11] | log2 fold change [12] | log2 fold change [13] | log2 fold change [14] | log2 fold change [15] | log2 fold change [16] | log2 fold change [17] | log2 fold change [18] | log2 fold change [19] | log2 fold change [20]
HIST2H2AA3 (UniProt Q6FI13) | -0.078 | 0.028 | -0.012 | -0.007 | -0.006 | 0.012 | 0.694 (active) | -0.217 | -0.034 | -0.116 | 0.202 | 0.092 | -0.002 | -0.032 | 0.277 | -0.027 | 0.086 | -0.097 | -0.027 | -0.086
KHK isoform 2 (UniProt P50053) | -0.021 | 0 | 0.052 | -0.053 | 0.017 | 0.076 | 0.404 (active) | -0.072 | 0.067 | 0.013 | 0.058 | -0.001 | -0.057 | -0.038 | -0.068 | 0.03 | -0.02 | 0.008 | 0.083 | -0.038
INTS8 (UniProt Q75QN2) | 0.016 | 0.02 | -0.131 | -0.024 | -0.061 | 0.041 | -0.075 | 0.037 | 0.09 | 0.084 | -0.011 | -0.013 | 0.083 | 0.084 | 0.011 | 0.098 | -0.111 | -0.008 | -0.033 | -0.04
HSPA8 (UniProt P11142) | -0.024 | 0.003 | -0.035 | -0.031 | -0.003 | 0.002 | -0.005 | 0.014 | -0.001 | 0.004 | 0.005 | 0.056 | -0.036 | -0.003 | -0.019 | -0.004 | 0.009 | 0.002 | -0.004 | 0.008
ICAM2 (UniProt P13598) | -0.036 | 0.016 | 0.018 | 0.03 | 0.015 | -0.017 | 0.426 (active) | -0.031 | 0.004 | -0.035 | 0.078 | 0.017 | 0.032 | 0.039 | -0.019 | -0.026 | -0.065 | -0.016 | 0.009 | -0.02
INTS7 (UniProt Q9NVH2) | -0.059 | -0.058 | 0.335 | -0.073 | 0.013 | 0.028 | 0.027 | 0.039 | 0.005 | -0.057 | -0.012 | 0.008 | -0.025 | -0.125 | -0.017 | 0.067 | 0.017 | -0.022 | -0.018 | 0.028
HAUS2 (UniProt Q9NVX0) | -0.076 | -0.005 | 0.097 | 0.018 | 0.038 | 0.036 | 0.141 | -0.089 | 0.048 | -0.007 | 0.069 | -0.079 | 0.041 | -0.171 | -0.047 | 0.088 | 0.043 | -0.037 | 0.014 | -0.049
HACE1 (UniProt Q8IYU2) | 0.066 | 0.07 | 0.081 | 0.069 | -0.058 | 0.039 | -0.657 (active) | 0.252 | 0.025 | -0.154 | -0.177 | 0.006 | -0.042 | -0.06 | 0.278 | -0.057 | 0.18 | 0.061 | 0.045 | -0.152
HDHD5 (UniProt Q9BXW7) | -0.033 | 0.043 | -0.137 | -0.076 | -0.02 | 0.01 | 0 | 0.011 | -0.06 | 0.05 | -0.097 | -0.078 | 0.041 | -0.069 | 0.034 | 0.026 | 0.024 | 0.031 | 0.012 | -0.063
HSP90AA4P (UniProt Q58FG1) | -0.002 | 0 | 0.377 | 0.006 | 0.005 | -0.076 | 0.26 | 0.041 | -0.03 | 0.033 | -0.228 | 0.052 | -0.081 | -0.213 | -0.046 | -0.022 | 0.123 | -0.012 | 0.068 | 0.042
HNRNPD isoform 2 (UniProt Q14103) | 0.011 | 0.002 | -0.052 | 0.022 | 0.029 | -0.036 | 0.857 (active) | -0.135 | 0 | -0.08 | 0.142 | 0.108 | 0.001 | -0.043 | 0.065 | -0.032 | -0.008 | 0.018 | -0.008 | 0
GON4L (UniProt Q3T8J9) | 0 | 0.054 | 0.097 | -0.064 | -0.018 | 0.02 | -0.104 | -0.027 | -0.019 | 0.016 | 0.019 | -0.114 | 0.028 | -0.001 | 0.007 | 0.092 | 0.107 | -0.015 | -0.027 | -0.074
HAUS5 (UniProt O94927) | 0.004 | 0.048 | -0.02 | -0.038 | -0.016 | 0.026 | 0.01 | -0.087 | -0.008 | 0.03 | 0.062 | -0.146 | 0.007 | 0.026 | 0.015 | -0.006 | 0.092 | -0.01 | 0.006 | -0.007
HS1BP3 (UniProt Q53T59) | -0.003 | -0.012 | 0.056 | 0.029 | -0.002 | 0.014 | -0.238 | 0.092 | 0.082 | 0.013 | -0.054 | 0.034 | -0.015 | -0.016 | -0.052 | 0.009 | -0.088 | -0.021 | 0.021 | -0.031
GSTCD (UniProt Q8NEC7) | 0.028 | 0.057 | -0.039 | -0.018 | -0.05 | 0.011 | -0.055 | -0.015 | 0.034 | 0.037 | 0.03 | -0.13 | 0.055 | -0.002 | -0.013 | 0.052 | 0.138 | -0.068 | 0.002 | 0
GMIP (UniProt Q9P107) | 0.041 | 0.048 | -0.024 | -0.01 | 0 | -0.005 | -0.027 | -0.004 | 0.007 | 0.034 | -0.078 | -0.139 | 0.088 | 0.033 | -0.01 | 0.061 | 0.031 | -0.014 | -0.078 | 0.11
